About 83,000 compounds went through this panel and 20% of them were active in at least one assay; those are over-represented in the sample as a whole.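 Interpretation: 100, growth as untreated; towards 0, rising growth inhibition; 0, no net growth; 0 to -100, cell death. Compounds scoring below 10 were considered active.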 Calls of active or inactive are those of the source.
What was measured:
Assay in all cases: NCI-60 one-dose screen, 48 h (100 = growth as untreated, 0 = no growth, -100 = all killed)
Conditions in all cases: 10 µM unless noted
[1] = system: SR leukemia
[2] = system: RPMI-8226 leukemia
[3] = system: OVCAR-8 ovarian
[4] = system: OVCAR-5 ovarian
[5] = system: OVCAR-4 ovarian
[6] = system: SK-OV-3 ovarian
[7] = system: IGROV1 ovarian
[8] = system: OVCAR-3 ovarian
[9] = system: HS 578T breast
[10] = system: NCI/ADR-RES ovarian
[11] = system: T-47D breast
[12] = system: MDA-MB-435 melanoma
[13] = system: SW-620 colon
[14] = system: MCF7 breast
[15] = system: HCT-116 colon
[16] = system: HCC-2998 colon
[17] = system: KM12 colon
[18] = system: BT-549 breast

Measured: growth

Nc1nc(SCc2ccccc2)c2ncn(C3CCCC3)c2n1
inactive: [1] 81.4% | [2] 92.9% | [3] 110% | [4] 96.4% | [5] 101% | [6] 107% | [7] 98.1% | [8] 112% | [9] 139% | [10] 92.5% | [11] 98.7% | [12] 104% | [13] 102% | [14] 91.7% | [15] 107% | [16] 107% | [17] 113%

COc1ccc(-n2cc(-c3ccccc3)c3c(SCC(=O)N/N=C/c4ccc([N+](=O)[O-])cc4)ncnc32)cc1
inactive: [1] 108% | [2] 108% | [3] 103% | [4] 99.2% | [5] 102% | [6] 109% | [7] 108% | [8] 105% | [9] 105% | [10] 91.3% | [11] 98.7% | [12] 109% | [13] 103% | [14] 92.5% | [15] 105% | [16] 97.7% | [17] 101%

CSc1nc2sc3c(c2c(=O)n1-c1ccc(C(C)C)cc1)CCC(=O)C3
active: [1] -11.7% | [2] -29.9% | [3] 4.63% | [4] 6.13% | [7] -6.1% | [8] -27.4% | [9] 2.67% | [10] -11.1% | [11] -48.3% | [12] -6.88% | [13] -30.3% | [15] 2.14% | [17] -42%
inactive: [5] 14.5% | [6] 35.6% | [14] 16% | [16] 16.5%

CC(=O)OC1Oc2cc(C)c(C)cc2-c2oc(=O)c(-c3cc4ccc(N(C)C)cc4oc3=O)cc21 (stereo not drawn)
active: [1] -41.6%
inactive: [2] 29.4% | [3] 75.9% | [4] 86.4% | [5] 89.8% | [6] 78.2% | [7] 93.2% | [8] 94.1% | [9] 112% | [10] 64.7% | [11] 26.3% | [12] 72.6% | [13] 104% | [14] 78.6% | [15] 48.3% | [16] 106% | [17] 94.5%

O=C1c2cc3c(cc2-c2c1c1cc(F)c(F)cc1c(=O)n2C[C@H](O)CO)OCO3
inactive: [9] 42.1% | [13] 11.7%
active: [1] -16.5% | [2] -0.801% | [3] 4.44% | [4] 4.09% | [5] 7.88% | [6] -4.97% | [7] 8.38% | [8] -8.12% | [10] -17% | [11] -9.55% | [18] 0.808% | [12] -11% | [15] 3.5% | [17] 5.01%

C=C1C(=O)O[C@H]2[C@H]1CC/C(Cn1cc(Cc3c[nH]c4ccccc34)nn1)=C\CC[C@@]1(C)O[C@@H]21
inactive: [4] 76.2% | [5] 43.8% | [6] 97.1% | [7] 40.2% | [9] 73.5% | [10] 85.8% | [12] 13.6% | [17] 67.2%
active: [1] -5.78% | [2] -26% | [3] 0.832% | [8] -28.3% | [11] 1.32% | [13] -58.7% | [14] -61.2% | [15] -89.5%

Oc1ccccc1/C=N/Nc1ccc2ccccc2n1
active: [1] 8.32% | [5] -0.697% | [8] 8.79%
inactive: [2] 35.2% | [3] 33.2% | [4] 81% | [6] 43% | [7] 28.1% | [9] 79.3% | [10] 22.9% | [11] 21.8% | [12] 65.2% | [13] 34% | [15] 22.3% | [16] 68.6% | [17] 46.3%

C=C1CC2(OC1=O)C(=O)N(CCCCCCCN1C(=O)C3(CC(=C)C(=O)O3)c3ccccc31)c1ccccc12 (stereo not drawn)
active: [1] 3.28% | [2] -28.1% | [3] 9.09% | [8] 3.44% | [12] 6.35% | [13] -49.8% | [14] -4.01% | [15] -21.8%
inactive: [4] 45.1% | [5] 10.2% | [6] 112% | [7] 10.5% | [9] 62.3% | [10] 32.6% | [11] 22.5% | [16] 82.5% | [17] 73.6%

CC(=O)C1=C(O)C=C2Oc3c(C(=O)/C=C/c4cc(Cl)cc(Cl)c4)c(O)c(C)c(O)c3[C@]2(C)C1=O
active: [1] -20.5% | [2] -22.1% | [3] -24.3% | [4] 0.163% | [5] 8.73% | [6] -24.4% | [7] -13.8% | [8] -28.6% | [9] -16.6% | [10] -40.9% | [11] -24.4% | [12] -42.2% | [13] 0.897% | [14] -10.6% | [15] -15.9% | [16] -46.9% | [17] -6.77%

CC1=C(NCCN2CCCC2)C(=O)c2c(OCc3ccc(F)c(Cl)c3)cccc2C1=O
inactive: [2] 50.4% | [3] 74.8% | [4] 72.7% | [5] 70.5% | [6] 93.7% | [7] 67.6% | [8] 84% | [9] 79.7% | [10] 75.2% | [11] 62.7% | [12] 40% | [13] 78.8% | [14] 41.3% | [15] 31.6% | [16] 80.7% | [17] 79.7%
active: [1] -14.3%

COc1ccc(/C=N\NC(=O)c2ccncc2)cc1O
inactive: [1] 95.7% | [2] 104% | [3] 98.5% | [4] 110% | [5] 87.8% | [6] 87.8% | [7] 98.4% | [8] 104% | [9] 110% | [10] 102% | [11] 87.3% | [12] 98.5% | [13] 107% | [14] 95.7% | [15] 94.1% | [16] 101% | [17] 94.2%

CS(=O)(CCCCN=C=S)=NC(=O)c1c(F)c(F)c(F)c(F)c1F (stereo not drawn)
inactive: [1] 23.1% | [3] 97.3% | [4] 100% | [5] 112% | [6] 97.3% | [7] 106% | [8] 102% | [9] 88.7% | [10] 103% | [11] 44.2% | [12] 99.1% | [13] 74.5% | [14] 12.8% | [15] 86.4% | [16] 94% | [17] 54.2%
active: [2] -3.75%

N#Cc1c2c(nc3n[nH]c(N)c13)CCCC2
inactive: [1] 93.6% | [2] 100% | [3] 111% | [4] 93.8% | [5] 101% | [6] 116% | [7] 109% | [8] 100% | [9] 117% | [10] 105% | [18] 130% | [12] 106% | [13] 96% | [14] 110% | [15] 101% | [16] 92.6% | [17] 111%

COc1ccc(OCC(=O)Nc2ccc(-c3nc4ccccc4s3)cc2C)cc1
inactive: [1] 76.1% | [2] 66% | [3] 113% | [4] 78.1% | [5] 55% | [6] 99.5% | [7] 35.2% | [8] 102% | [9] 87.8% | [10] 85% | [18] 91.9% | [12] 101% | [13] 97% | [14] 29.9% | [15] 74% | [16] 90.4% | [17] 107%

COC1C/C(=N\O)C2OC(c3ccccc3)OCC2O1 (stereo not drawn)
inactive: [1] 109% | [2] 104% | [3] 114% | [4] 109% | [5] 104% | [6] 100% | [7] 109% | [8] 110% | [9] 106% | [11] 103% | [18] 105% | [12] 102% | [13] 105% | [14] 102% | [15] 97.9% | [16] 110% | [17] 121%

O=C1C[C@H](Sc2nc(-c3ccc(F)cc3)cc(C(F)(F)F)n2)[C@H]2CO[C@@H]1O2
inactive: [1] 17.9% | [2] 96.9% | [3] 97.4% | [4] 105% | [5] 108% | [6] 108% | [7] 115% | [8] 91.6% | [9] 109% | [11] 62.3% | [18] 111% | [12] 102% | [13] 67.5% | [14] 46.4% | [15] 75.6% | [16] 105% | [17] 101%

COc1cc(-c2nc3ccccc3s2)ccc1NC(=O)COc1ccc(Cl)cc1
inactive: [1] 83.6% | [2] 63.5% | [4] 61.8% | [6] 87.1% | [7] 24.6% | [8] 42.4% | [9] 44.7% | [10] 33.2% | [18] 87.6% | [12] 72% | [13] 87.6% | [14] 40.4% | [15] 44.9% | [16] 85.1% | [17] 45.6%
active: [3] -3.09% | [5] 6.47%

COc1ccc(-c2cnoc2-c2cc(OC)c3c(c2)OCCO3)cc1
inactive: [4] 31.9% | [5] 50.4% | [6] 11.7% | [7] 29.2% | [9] 45.7% | [13] 19.5% | [14] 12.4%
active: [1] 3.75% | [2] -8.88% | [3] 9.43% | [8] -18.6% | [10] 3.01% | [18] 3.85% | [12] -27.9% | [15] -12.3% | [16] 8.32% | [17] 3.62%
